Compound activity: PubChem BioAssay, National Center for Advancing Translational Sciences (NCATS)
LmPK inhibitor – LmPK (Leishmania mexicana) enzyme inhibition; purified LmPK, Kinase-Glo ATP luminescence, 1 h; Potency, µM (top dose mostly 57.5 µM), for the others: at the top dose activity change, negative = inhibition, actives largely listed as inhibitors; 290,000 compounds, 0.37% hits; active = well fitted curve in the direction sought with a large enough effect; inconclusive = small, poorly fitted or top-dose-only effect, or another doubt; inactive = no such curve, though single readings can be large; an effect the other way counts as inactive or inconclusive; also: potency is read from the fitted curve at half-maximal effect; % is scaled to controls: 0 for no effect and ±100 for the full control effect
Target sequence (Q27686 whole entry, looked up): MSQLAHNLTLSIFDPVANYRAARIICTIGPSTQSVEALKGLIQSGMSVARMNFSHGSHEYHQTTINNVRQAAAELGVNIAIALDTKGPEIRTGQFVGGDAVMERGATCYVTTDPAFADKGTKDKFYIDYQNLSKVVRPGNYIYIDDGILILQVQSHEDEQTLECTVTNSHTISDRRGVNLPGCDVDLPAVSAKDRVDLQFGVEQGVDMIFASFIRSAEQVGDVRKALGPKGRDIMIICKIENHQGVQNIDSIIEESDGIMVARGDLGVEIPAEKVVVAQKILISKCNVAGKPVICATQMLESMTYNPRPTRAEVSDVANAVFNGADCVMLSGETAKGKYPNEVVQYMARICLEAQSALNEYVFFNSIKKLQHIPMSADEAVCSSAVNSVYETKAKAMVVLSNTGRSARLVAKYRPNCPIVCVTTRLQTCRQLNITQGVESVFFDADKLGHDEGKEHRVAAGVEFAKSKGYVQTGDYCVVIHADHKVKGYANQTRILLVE
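qHTS format; LmPK 0.1 nM; substrates PEP 0.5 mM and ADP 0.1 mM. One-hour room-temperature incubation, then coupled luciferase luminescence; 0.5 nM enzyme wells mark activation.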
NS1 function inh – influenza NS1 inhibition. 270,000 compounds, 0.4% hits. AID 2326. Potency, µM (titrated, usually from 46.1 µM), for the others: top-dose activity, positive = more growth; also: potency is read from the fitted curve at half-maximal effect; actives are rising curves; nearly all actives have a fitted effect of over 50% in size
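S. cerevisiae expressing influenza A NS1, grown in glucose, washed, then diluted 1:100 into pH 6.0 -URA galactose medium with 23 nl compound. Growth recovery read as OD600; NS1-free strain serves as control.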
CHX counter – counter-screen hit for Shiga toxin inhibitors, cycloheximide; cell reporter, cycloheximide protein synthesis inhibition counterscreen; max response, %; 300,000 compounds, 12% hits; AID 2314; in the data active = max response mostly above about 13%, no sharp cut-off; inactive = mostly below about 14%; also: read at 38.3 µM for the half of the compounds with a filed dose; 0% is about no effect
TbPYK inhibitor – inhibitors of Trypanosoma brucei pyruvate kinase; Q57TT1; TbPYK enzyme, Kinase-Glo Plus ATP luminescence, 45 min; Potency, µM (series often up to 76.8 µM), without a hit: at the top dose activity, negative = inhibition, actives largely listed as inhibitors; 410,000 compounds, 0.12% hits; active = well fitted curve in the direction sought with a large enough effect; inconclusive = small, poorly fitted or top-dose-only effect, or another doubt; inactive = no such curve, though single readings can be large; an effect the other way counts as inactive or inconclusive; also: potency is read from the fitted curve at half-maximal effect; % is scaled to controls: 0 for no effect and ±100 for the full control effect; nearly all actives have a fitted effect of over 50% in size
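Assay buffer: 50 mM TEA pH 7.2, 100 mM KCl, 10 mM MgCl2, 0.05% BSA, 0.01% Tween-20. Pyruvate kinase from T. brucei plus substrate met compound, then ADP (130 uM final). Luminescence was read post 45 min RT.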
Shiga toxin inh – blocks Shiga toxin action in Vero cells; Vero cells, Shiga toxin protein synthesis inhibition reporter; inhibition, % at 38.7 µM; 290,000 compounds, 9.2% hits; AID 2315; in the data active = inhibition mostly above about 28%, no sharp cut-off; inactive = mostly below about 43%; also: 0% is about no effect
SARS PLpro yeast – SARS-CoV PLP inhibition in yeast | S. cerevisiae expressing SARS-CoV PLpro, growth rescue | Potency, µM (doses to about 32.9 µM), inactives show top-dose activity, positive = growth rescue, actives largely listed as activators | 330,000 compounds, 0.19% hits; also: potency is read from the fitted curve at half-maximal effect; 0% is about no effect; nearly all actives have a fitted effect of over 55% in size
Active calls of the source: *; ? = inconclusive; nt = no result given; + = active, no number; [ ] = another dose, or the depositor's remark. This is one part of a sample in which hits are shown more often than they occur. Unless noted, calls follow the shape of the full dose curve.

SMILES	LmPK inhibitor	NS1 function inh	CHX counter	TbPYK inhibitor	Shiga toxin inh	SARS PLpro yeast
CCOC(=O)CCn1nc(-c2ccc(C)cc2)c2ccccc2c1=O	-2%	-10%	-4	-2%	9	1%
CCn1cc(C(=O)Nc2sc(C)c(C)c2C(=O)OC)cn1	1%	-27%	9	-14%	25*	-4%
CCc1ccc(NC(=O)Cn2c(=O)ccc3cc(S(=O)(=O)N4CCCC4)ccc32)cc1	nt	nt	nt	1%	nt	nt
COc1cc(SC)ccc1C(=O)NCCOc1ccc(C)c(C)c1	-1%	-8%	3	-1%	-5	-7%
CCOC(=O)c1csc(COc2ccc(OC)cc2)n1	5%	-4%	61*	3%	122*	1%
Cc1cccc(NC(=O)/C(C#N)=C/c2cn(CC(=O)NCc3ccco3)c3ccccc23)c1C	3%	21%	-3	-1%	-11	4%
CCn1ccc2cc(S(=O)(=O)N3CCCN(C(=O)NCC(C)C)CC3)ccc21	nt	nt	nt	0%	nt	nt
N#Cc1cc2c(nc1SCC(N)=O)CCCCC2	0%	10%	18*	-6%	107	-3%
COc1cc(OC)cc(-c2nnc3n2N=C(c2ccc(OC)c(OC)c2)CS3)c1	nt	nt	-12	nt	-6	nt
COc1cccc2oc3cc(C#Cc4ccccn4)ccc3c(=O)c12	-3%	0%	27*	-17%	35*	-13%
Cc1ccc(-c2cc3ncc(C#N)c(N)n3n2)cc1	-6%	nt	24*	-1%	69*	0%
COc1ccccc1NC(=O)CSc1ccc(-c2ccc(-n3ccnc3)cc2)nn1	nt	nt	nt	4%	nt	nt
NC(=O)c1ccsc1NC(=O)COC(=O)c1cc(=O)[nH]c2ccccc12	nt	nt	nt	-4%	nt	nt
CSc1ncccc1C(=O)OCC(=O)Nc1ccc2c(c1)CCC2	nt	nt	nt	2%	nt	-6%
Cc1cc(NCc2ccccn2)nc2ccccc12	2%	0%	21*	2%	7	6%
Cc1ccc2nc(NC(=O)c3cccs3)sc2c1	?	-62%	25	3%	80	-1%
CN1CCN(/N=C/c2ccc(OCc3ccccc3)cc2)CC1	0%	-46%	65*	2%	107*	-1%
COC(=O)c1ccc(NC(=O)CSc2ccccn2)cc1	4%	-1%	58*	-7%	36*	-15%
O=C(Nc1ccc(CN2CCOCC2)cc1)c1ccco1	4%	10%	28*	-2%	51*	-2%
O=c1c2ccccc2oc2cc(C#CC3(O)CCCCC3)ccc12	nt	nt	nt	-1%	nt	nt
O=C(/C=C/c1ccccc1Cl)Nc1cccc(O)c1	-11%[11.5 µM]	nt	26*	-6%	78*	2%
COCCn1c(C)cc(C(=O)CSc2ccc3ccccc3n2)c1C	2%	8%	39*	-9%	50*	-10%
O=C1/C(=C/c2ccc(O)cc2)COc2ccccc21	-9%	-19%	29*	?	45*	-6%
O=C(Nc1cccnc1)c1cc(F)c(F)cc1Cl	1%	nt	-6	3%	-5	3%
CC1=C(C(=O)Nc2ccccn2)C(c2ccc(F)cc2)n2ncnc2N1 (stereo unspecified)	0%	-4%	15*	0%	42	12%
SMILES	LmPK inhibitor	NS1 function inh	CHX counter	TbPYK inhibitor	Shiga toxin inh	SARS PLpro yeast
CCc1ccccc1-n1c(SCC(=O)NC)nnc1-c1ccco1	0%	17%	-1	6%	-6	-3%
Cc1ccccc1C1C(=O)c2ccccc2C1=O	-5%	-53%	1	4%	-3	-1%
CCCCN1CC(C)(C)Oc2cccc(F)c2S1(=O)=O	nt	nt	nt	5%	nt	nt
COc1cccc(C(=O)Nc2cc(C(=O)NCCc3ccccc3)ccc2Cl)c1	2%	-5%	20*	1%	34	-1%
O=C(NCc1cc([N+](=O)[O-])ccc1O)c1cccnc1Sc1ccccc1	-15%	-10%	-4	-8%	-18	-1%
CCOC(=O)C1CCN(C(=O)Nc2ccc(OC(F)(F)F)cc2)CC1	-2%	5%	34*	-4%	63	0%
C=CCOc1c(CNc2ccc(C(=O)O)cc2)cccc1OCC	0%	-3%	31*	1%	36*	-3%
CC(NC(=O)c1c(F)cccc1Cl)c1ccc(-n2ccnc2)cc1 (stereo unspecified)	-8%	-4%	1	8%	-26	-2%
O=C(COc1ccc2ccccc2c1)NCCNC(=O)COc1ccc2ccccc2c1	15%	7%	11	-9%	-5	11%
Cc1ccc(NC(=O)CN2C(=O)COc3ccc(S(=O)(=O)N4CCCCC4)cc32)cc1N(C)C	nt	nt	nt	-2%	nt	nt
Cc1cccc(N2CCN(C(=O)CNC(=O)c3ccccc3)CC2)c1C	0%	-2%	33*	5%	63*	0%
COCCNC(=S)N1CCC(C(=O)c2ccc(Cl)cc2)CC1	nt	nt	nt	-6%	nt	nt
COc1ccc(O)c(/C=N/NC(=S)Nc2cccnc2)c1	-1%	nt	34*	?	91*	22%
COc1ccccc1-c1cc(C(=O)Nc2cccnc2)no1	-9%	-38%	25*	-8%	48*	-14%
O=C(Nc1nc(-c2ccc(F)cc2)cs1)C1CCCO1 (stereo unspecified)	1%	-3%	42*	3%	104*	-22%
O=c1/c(=C/c2ccc(O)cc2)sc2n1CCCN=2	-27%	-8%	21	-26%	104*	?
O=C(/C=C/c1ccco1)NCCc1ccccc1	1%	nt	47*	0%	81*	0%
COc1ccc2sc(NC(=O)c3ccco3)nc2c1	?	-123%	23*	-19%	30	-16%
COc1cccc(N2CCN(C(=O)CCSCc3ccccc3F)CC2)c1	1%	nt	-6	-3%	21	-2%
Cc1nc2nc(NC(=O)CC(C)C)[nH]n2c(=O)c1Cc1ccccc1	nt	nt	nt	1%	nt	nt
O=C(NCCSc1ccccc1)c1cccnc1	1%	-1%	49*	4%	83*	11%
CCCCOc1ccc(C(=O)N2CCCCCC2)cc1	-12%	-17%	28*	-3%	+	-2%
O=C(Nc1ccc(N2CCN(C(=O)c3ccco3)CC2)cc1)c1cccc(F)c1	1%	-12%	22*	0%	16	6%
